# Assay results from PubChem BioAssay AID651820 (National Center for Advancing Translational Sciences (NCATS), 2012).
# Among all 340,000 compounds or so, about 12,000 (3.5%) were called active. About 18% were inconclusive and are not listed. For the sample, actives were picked, then their nearest neighbours and some compounds at random. Values without a mark were called inactive. Calls come from the whole dose curve; as a rule, active = well fitted inhibition curve with a large enough effect; inconclusive = small, poorly fitted or top-dose-only effect, or another doubt; inactive = no such curve, though single readings can be large or run the other way.
# Assay: qHTS Assay for Inhibitors of Hepatitis C Virus (HCV)
# Conditions: Huh7.5.1 HCVcc-Cre infection, luciferase reporter, 44 h; series mostly up to 41.8 µM; activity change, negative = inhibition: at the top concentration
# In short: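 Infectious HCV cell culture screen: compound-treated cells (1,000/well, pre-plated 4 h) are infected with HCVcc-Cre at roughly 0.5 moi and grown 44 h. Infection is quantified by luciferase signal after 15 min substrate incubation at room temperature.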
# % is set by controls: 0 for no effect and ±100 for the full control effect; potency is the fitted concentration of half-maximal effect.
Structure (SMILES),"activity change, negative = inhibition",Potency
COc1ccc(C(=O)Nc2ccc(N3CCC(C)CC3)cc2)cc1Br,-25.7%,–
O=C(CCN1C(=O)c2ccccc2C1=O)Nc1ccncc1,10.5%,–
Cc1ccc(Nc2nnc(SCc3ccccc3)s2)cc1,-17.6%,–
COc1ccc(-c2cc(C(F)(F)F)nc(S(C)(=O)=O)n2)cc1OC,–,10 µM (active)
CC1CCN(CCC(=O)Nc2ccccc2)CC1,4.3%,–
Cc1cccc(C)c1Nc1nnc(SCC(=O)NCCCN2CCCC2=O)s1,-10.2%,–
CCCc1cc(=O)[nH]c(SCC(=O)c2cc(C)n(CCC)c2C)n1,-2.25%,–
CCOC(=O)C1=CN(Cc2ccc(Br)cc2)S(=O)(=O)NC1C (stereo not drawn),-13.7%,–
COc1ccc(C(=O)NC2CC(C)(C)Cc3c2cnn3-c2ccccc2C)o1 (stereo not drawn),-12%,–
COc1cccc(C(=O)Nc2ccc(N3CCN(C(=O)c4ccco4)CC3)cc2)c1,-26.8%,–
Cc1cc(C(=O)NNC(=O)c2ccccc2O)c(C)o1,-18.6%,–
Fc1ccccc1-c1cc2cc3c(cc2cn1)OCO3,-27.8%,–
COc1cccc(C(=O)Nc2ccc(N3CCCC3)cc2)c1,–,11.2 µM (active)
CC1(C)Cc2c(cnn2-c2cccc(F)c2)C(NC(=O)c2cc[n+]([O-])cc2)C1 (stereo not drawn),23.5%,–
O=C(CCN1CCCCC1)NCC(=O)Nc1ccc(Br)cc1C(=O)c1ccccc1,–,10 µM (active)
O=C(COC(=O)c1ccc(O)cc1O)c1ccc2c(c1)OCCO2,-6.11%,–
CCCCCCCCNS(=O)(=O)CCNC1CCCCC1,-21.1%,–
NC(=S)NN=C1CCCC(C(F)(F)F)C1 (stereo not drawn),19.4%,–
COc1cc(OC)cc(C(=O)NNC(=O)CCOc2ccccc2OC)c1,13.4%,–
Cc1ccccc1-n1nc(C)c2cc(C(=O)NC3CC3)sc21,-26.6%,–
Cc1cc(C(=O)CSc2nc(N)cc(=O)[nH]2)c(C)n1CCc1ccc(Cl)cc1,–,11.2 µM (active)

Structure (SMILES),"activity change, negative = inhibition",Potency
CCOC(=O)N1CCN(C(=O)c2cc3c(-c4ccc(Cl)cc4)nn(C)c3s2)CC1,-20%,–
O=C(CSc1ncn[nH]1)Nc1ccc(Br)cc1Br,-19.4%,–
C#CCOCCOCCOCCNc1nc(N2CCN(C(=O)Cn3cc(CCCCN)nn3)CC2)nc(N2CCN(C(=O)[C@H](CCCCN)n3cc(CCC(=O)O)nn3)CC2)n1,19.6%,–
Cc1cc(F)ccc1S(=O)(=O)Nc1ccc(C(=O)N(C)Cc2ccco2)cc1,4.73%,–
Cn1nccc1C(=O)NC1CCCc2c1cnn2-c1ccccc1F (stereo not drawn),–,0.891 µM (active)
CCc1ccc(Nc2n[n+](-c3ccccc3)c(-c3cccc(Cl)c3Cl)s2)cc1,–,10 µM (active)
CN1CCc2c(sc3c2c(NCc2ccco2)nc2nnnn23)C1,–,10 µM (active)
CCCN(C(=O)COC(=O)CNS(=O)(=O)c1ccc(NC(C)=O)cc1)C1CCS(=O)(=O)C1 (stereo not drawn),18.2%,–
CSCCC(NC(=O)c1ccco1)C(=O)Nc1cc(C)ccn1 (stereo not drawn),30.5%,–
COC(=O)C1=CO[C@@H](O[C@@H]2O[C@H](CO)[C@@H](O)[C@H](O)[C@H]2O)C2C1C[C@H](O)[C@@H]2C (stereo partly drawn),–,2.51 µM (active)
O=C(CCN1c2ccccc2Sc2ccccc21)Nc1ccccc1,–,12.6 µM (active)
COc1cc(OC)nc(S(C)(=O)=O)n1,5.26%,–
CC(=O)NCC(=O)NC1CCCc2c1cnn2-c1ccccc1F (stereo not drawn),11.3%,–
CN(CC(=O)NCCc1ccc(S(N)(=O)=O)cc1)CC(=O)Nc1ccc(F)c(F)c1F,-10.3%,–
CCOC(=O)C1=CN(Cc2ccc(Br)cc2)S(=O)(=O)N(C)C1C (stereo not drawn),-2.23%,–
COc1ccc(NC(=O)CCN2CCCC2)c(OC)c1,9.37%,–
COC(=O)c1cc(Oc2ccc(S(=O)(=O)N3CCOCC3)cc2[N+](=O)[O-])cc(C(=O)OC)c1,-16.3%,–
Cc1ccc(S(=O)(=O)N2CCN(C(=O)c3cc(S(=O)(=O)N4CCOCC4)ccc3F)CC2)cc1,-10.9%,–
C=CC1C(OC2OC(CO)C(O)C(O)C2O)OC=C(C(=O)OC)C1CC1CC(=O)CC(CC(=O)CCc2ccc(O)cc2)O1 (stereo not drawn),7.56%,–
CSCCC(NC(=O)COc1ccccc1)C(=O)OCc1ccc(Cl)cc1 (stereo not drawn),25.3%,–
CCCSc1nc(NCc2ccco2)c2c3c(sc2n1)COC(C)(CC)C3 (stereo not drawn),-20.9%,–

Structure (SMILES),"activity change, negative = inhibition",Potency
Cc1ccc(NC(=O)c2nc[nH]c2C(=O)N2CCCCC2)c(C(=O)c2ccccc2)c1,2.79%,–
C=CCCC(=O)N1C[C@H]2CON(C)[C@H]2C[C@H]1c1cccc(Nc2ccccc2)c1,-15.5% [at 8.37 µM],–
CCOC(=O)[C@H]1[C@H]2COc3cc(OC)ccc3[C@@H]2N2C(=O)CN(Cc3ccc(Cl)cc3)C(=O)[C@@]12C,1.97%,–
CCC1(c2ccccc2)NC(=O)N(CC(=O)Nc2ccccc2C(=O)NC2CCCC2)C1=O (stereo not drawn),-12.5%,–
O=C1Cc2cc(S(=O)(=O)Nc3cccc(F)c3)ccc2N1,13.7%,–
COc1ccc(C(=O)NC2CCCc3c2cnn3-c2cccc(C)c2C)c(OC)n1 (stereo not drawn),–,2.24 µM (active)
COc1ccc(-c2cc(C(=O)NCCCN3CCCC3=O)c3ccccc3n2)cc1OC,17%,–
Cc1cc(=O)[nH]c(SCc2ccc(Cl)cc2)n1,1.05%,–
CO[C@H]1[C@@H]2C=CO[C@@H](O[C@H]3O[C@@H](CO)[C@H](O)[C@@H](O)[C@@H]3O)[C@@H]2[C@@]2(CO)O[C@@H]12,13.9%,–
COc1ccc(C)cc1NC(=O)c1cc(-c2ccccc2)nc2c1cnn2C(C)C,-27.2%,–
COc1cc(Br)c(-c2sc(Nc3ccccc3)n[n+]2-c2ccccc2)cc1OC,5.25%,–
COCC(C)n1c(SCC(=O)NC2CCCCC2C)nc2ccccc2c1=O (stereo not drawn),9.44%,–
Cc1cccc(C(=O)OC(C)C(=O)NC2CCCc3ccccc32)c1O (stereo not drawn),10.8%,–
CN(CCNC(=O)c1cc2c(-c3ccccc3F)nn(C)c2s1)C1CCCCC1,–,12.6 µM (active)
COc1cccc(C(=O)Nc2c3c(nn2-c2cccc(C)c2C)CS(=O)(=O)C3)c1OC,-22.1%,–
CC1CCN(C(=O)CCc2nnc3ccc(NCc4ccco4)nn23)CC1,18.5%,–
CCOc1ncccc1C(=O)NNC(=O)c1cccc(S(=O)(=O)Nc2ccccc2OC)c1,3.32%,–
O=S(=O)(Nc1ccc(-n2cnnn2)cc1)c1ccc(Cl)cc1,16.9%,–
O=c1[nH]c(=S)[nH]c(O)c1/C=C1\C=Nc2ccccc21,23.1%,–
O=C(NCCS(=O)(=O)N1CCN(c2ccc(F)cc2)CC1)c1ccc2c(c1)OCO2,-7.36%,–
Cc1cc(C(=O)NC2CCCc3c2cnn3-c2cccc(C)c2C)c(C)o1 (stereo not drawn),–,10 µM (active)
